# TEAD-YAP inh: TEAD-YAP interaction inhibition. AID 1259422. inhibition, % at 9.12 µM. HEK-TIYL cells, TEAD-Gal4/YAP UAS-luciferase luminescence. 640,000 tested, 1.4% active; in the data active means inhibition above about 32%;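 further: 0% = median of test compound wells and 100% = reference inhibitor wells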
# FBW7 activator: human FBW7 E3 ligase activation, primary screen. Q969H0. AlphaScreen FBW7–phospho-cyclin E peptide binding, activator screen. normalized activity (activation), % at 26.1 µM. 650,000 tested, 0.13% active; in the data active means normalized activity above about 1.9%;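 further: purified mutant Fbw7 with reduced substrate affinity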
# GPR151 ag: activates the human receptor GPR151 | Q8TDV0 | PathHunter beta-arrestin GPR151 cells, luminescence | activation, % at 11.2 µM | 650,000 tested, 1% active | AID 1508602; in the data active means activation above about 4.9%;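 further: 0% = median of compound wells and 100% = cells with positive control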
# MITF inh: blocks human microphthalmia-associated transcription factor; O75030; AlphaScreen MITF homodimerization, bead proximity signal; inhibition, % at 2.6 µM; 650,000 tested, 0.91% active; AID 1259374; in the data active means inhibition above about 50%;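 further: 0% = vehicle wells with protein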
# MITF confirm: human MITF inhibition, confirmation; shares compounds with MITF inh; AlphaScreen MITF homodimerization, biotin/His-MITF beads; inhibition, % at 2.6 µM; 4,700 tested, 16% active; AID 1259372;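 active means inhibition above a cutoff derived from the DMSO control wells, cut at about 28% in these data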;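 further: 0% = MITF dimer wells with DMSO only; inhibitors lower the bead chemiluminescence by keeping MITF from dimerizing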
# AlphaScreen intf2: optically interferes with AlphaScreen signal; LysRS AlphaScreen counterscreen, signal interference, triplicate; 4,700 tested, 7.6% active; inhibition, % at 2.6 µM; shares compounds with MITF inh;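 active means inhibition above a cutoff derived from the DMSO control wells, cut at about 30% in these data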
# * hit, by the source's call; . = no result given. The list is not random: actives were taken first. Their share in the collection is about 3.5%.
SMILES,TEAD-YAP inh,FBW7 activator,GPR151 ag,MITF inh,MITF confirm,AlphaScreen intf2
COc1cc(C(=O)Nc2sc3c(c2C#N)CCN(C(C)=O)C3)cc(OC)c1OC,29,0,-1,6,.,.
N=C1C(c2nc3ccccc3[nH]2)=C(O)CN1c1ccc(O)cc1,-28,0,-1,13,.,.
Cn1cccc1CN1CCN(Cc2ccco2)CC1,-10,0,1,69*,2,10
c1cncc(CCNc2ccc3ncc(-c4ccc5ccccc5c4)n3n2)c1,3,0,1,10,.,.
COc1ccc2c(c1)CC(c1nc3cc(-c4ccncc4)ccc3c(=O)[nH]1)CO2 (stereo unspecified),-2,0,1,19,.,.
CC(=O)c1ccc(OCc2cc(C(=O)N(C)C(C)c3ccon3)no2)cc1 (stereo unspecified),2,0,-2,-19,.,.
O=C1CC(N2CCOCC2)C(=O)N1c1cc(C(F)(F)F)ccc1Cl (stereo unspecified),1,0,-1,88*,-1,2
O=C(C1CCN(Cc2ccc(F)cc2)CC1)N1CCN(c2ccccc2)CC1,0,0,1,52*,1,15
CCOC(=O)C1=C(C)N=c2s/c(=C\c3cc(Cl)c(OC)c(OC)c3)c(=O)n2C1c1ccc(OCC)cc1 (stereo unspecified),-2,0,0,51*,-9,-7
CCC(C)NCCCCOc1ccc(C)cc1[N+](=O)[O-] (stereo unspecified),-6,0,2,70*,3,14
O=C(CNCc1ccc(F)cc1)Nc1ccc(C(=O)N2CCCCC2)cc1,6,0,-1,69*,9,17
O=c1c2sc(=S)n(Cc3ccco3)c2nc(SCc2ccc(F)cc2Cl)n1-c1ccccc1,-10,0,-2,51*,-3,9
CN(C(=O)N1CCN(C(=O)N(C)c2ccccc2)CC1)c1ccccc1,1,0,-1,14,.,.
N#Cc1ccc(-c2ccc(F)cc2)nc1SCC(=O)NC1CC1,5,0,1,52*,-3,3
COc1ccc(CN2CCN(CCCc3ccccc3)C(CCO)C2)cc1OC (stereo unspecified),2,0,0,7,.,.
O=[N+]([O-])c1ccccc1CN1CCN(Cc2ccc3c(c2)OCO3)CC1,-10,0,0,59*,19,36*
COC(=O)c1ccc(NC(=O)CN2CCC(Cn3c(C)nc4ccccc43)CC2)cc1,12,0,0,68*,5,22
NS(=O)(=O)c1ccc(NC(=S)Nc2ccc(F)cc2)cc1,1,0,-1,9,.,.
Cc1[nH]c(=O)[nH]c1C(=O)CCCCC(=O)OCC(=O)Oc1ccc2ccccc2c1,-6,-1,1,112*,111*,98*
CC1(C)C2CCC1(C)C(NCC(O)COCc1ccccc1F)C2 (stereo unspecified),-1,0,1,65*,-10,-4
O=C1NC(=S)S/C1=C\c1ccc(-c2ccc(C(=O)O)cc2)o1,10,0,0,38,.,.
c1ccc(C2CCC(N3CCN(C4CCCCCC4)CC3)CC2)cc1 (stereo unspecified),-3,0,-1,63*,2,15
Cc1cc2c(cc1S(=O)(=O)N1CCC(N3CCCCC3)CC1)OCC(=O)N2,-1,0,0,3,.,.
N#Cc1c(-c2ccc(Cl)cc2)cc(-c2cccs2)nc1SC/C=C/c1ccccc1,3,0,0,-6,.,.
COc1cccc(C=O)c1OCCCCN1CCN(C)CC1,8,0,1,66*,-2,1
SMILES,TEAD-YAP inh,FBW7 activator,GPR151 ag,MITF inh,MITF confirm,AlphaScreen intf2
Nc1nc(-c2ccccc2)nn1S(=O)(=O)c1ccc(Cl)cc1,-14,0,-1,0,.,.
O=C(CN1C(=O)c2ccc([N+](=O)[O-])cc2C1=O)Nc1ccc2ccccc2c1,-1,0,0,12,.,.
O=C(C1CCCN(Cc2ccc(Cl)cc2)C1)N1CCCCCC1 (stereo unspecified),14,0,0,88*,-10,-3
COc1ccccc1NC(=O)N1CCN(C)CC1,8,0,-1,52*,9,10
CCCOC(=O)CSC1=C(C#N)C(c2ccc3c(c2)OCO3)CC(=O)N1 (stereo unspecified),1,0,3,-2,.,.
C(=N\N1CCOCC1)/c1cccc(Oc2ccccc2)c1,-34,0,1,70*,12,7
CC1(C)c2ssc(=S)c2-c2ccccc2N1C(=O)C1CC1,-5,0,0,6,.,.
CCC(=O)Nc1ccc(NC(=O)CSc2nnnn2-c2ccc(OC)cc2OC)cc1,14,0,-1,16,.,.
O=C(c1ccc(F)cc1)N1CCN(Cc2ccccc2C(F)(F)F)CC1,-1,0,0,65*,-4,-4
CC(C)NCC(=O)Nc1c2c(nc3c1CCC3)CCCC2,0,0,-1,75*,1,-3
CC/C(C)=N\NC(=O)c1cc(-c2ccccc2)nc2ccccc12,-13,0,2,-10,.,.
COc1ccc(C(=O)Nc2ncc(Cc3cc(Cl)ccc3Cl)s2)cc1OC,-3,1,-1,68*,-6,1
CC(C)N(CCNc1nc(-c2ccc(C(=O)NC3CC3)cc2)nc2nc[nH]c12)C(C)C,-7,0,0,6,.,.
CCOC(=O)c1ccccc1NC(=O)CCN1C(=O)c2cccc([N+](=O)[O-])c2C1=O,-3,1,-3,-3,.,.
CCc1c(C)nc(SCC(=O)NCc2ccc(F)cc2)[nH]c1=O,12,0,0,18,.,.
O=C(CNCCc1ccc(Cl)cc1)NCc1ccc2c(c1)OCO2,11,1,-1,60*,6,21
CCCC(=O)N1CCN(c2cccc3c2C(=O)N(Cc2cnn(C)c2C)C3=O)CC1,10,0,-2,97*,-2,-6
COC(=O)C1(O)CC(CC(C)C)=NN1C(=O)c1ccccc1 (stereo unspecified),-21,0,0,71*,0,-4
Cc1ccc(NC(=O)CN2CCC(C(=O)NC3CC3)CC2)cc1,0,0,-1,112*,0,-8
CC(=O)Nc1cccc(N2C(=O)c3cc(Cl)c(Cl)cc3C2=O)c1,2,0,-1,5,.,.
CN(C)c1ccc(-c2cnc3ccc(NCCc4ccccn4)nn23)cc1,29,0,-1,31,.,.
CN(CCO)c1nc(-c2ccccc2)c2cc(Br)ccc2n1,-4,0,-1,-16,.,.
CC(C)C(NC(=O)c1ccoc1)c1nnc2n1CCN(Cc1cccc(F)c1F)CC2 (stereo unspecified),-12,0,0,-9,.,.
O=C1Nc2ccccc2NC(=O)C2C3c4ccccc4C(c4ccccc43)C12 (stereo unspecified),17,0,1,-8,.,.
O=C(NCCCn1ccnc1)C1CC12CCN(Cc1ccc3c(c1)OCCO3)CC2 (stereo unspecified),-8,0,0,-10,.,.
C1=CC2CC1CC2CN1CCN(Cc2ccncc2)CC1 (stereo unspecified),-1,1,1,79*,-5,14

# Compound activity deposited in PubChem by The Scripps Research Institute Molecular Screening Center.
